These results are taken from ChEMBL document CHEMBL1961873, “Compounds: GSK PKIS; Assays: Nanosyn kinase panel” (2012).

By inhibition is commonly meant the change of the read-out against control, counted positive when it falls. Higher therefore signals a response far below the control.

In assay [1] the target is Protein kinase C gamma type (Homo sapiens) (UniProt P05129). As to conditions: at 1 µM.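 Note: each value is an averaged percent inhibition of the enzyme.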
Assay [2] has as its target T1, Protein kinase C iota type (Homo sapiens) (UniProt P41743).
T1 sequence (whole entry): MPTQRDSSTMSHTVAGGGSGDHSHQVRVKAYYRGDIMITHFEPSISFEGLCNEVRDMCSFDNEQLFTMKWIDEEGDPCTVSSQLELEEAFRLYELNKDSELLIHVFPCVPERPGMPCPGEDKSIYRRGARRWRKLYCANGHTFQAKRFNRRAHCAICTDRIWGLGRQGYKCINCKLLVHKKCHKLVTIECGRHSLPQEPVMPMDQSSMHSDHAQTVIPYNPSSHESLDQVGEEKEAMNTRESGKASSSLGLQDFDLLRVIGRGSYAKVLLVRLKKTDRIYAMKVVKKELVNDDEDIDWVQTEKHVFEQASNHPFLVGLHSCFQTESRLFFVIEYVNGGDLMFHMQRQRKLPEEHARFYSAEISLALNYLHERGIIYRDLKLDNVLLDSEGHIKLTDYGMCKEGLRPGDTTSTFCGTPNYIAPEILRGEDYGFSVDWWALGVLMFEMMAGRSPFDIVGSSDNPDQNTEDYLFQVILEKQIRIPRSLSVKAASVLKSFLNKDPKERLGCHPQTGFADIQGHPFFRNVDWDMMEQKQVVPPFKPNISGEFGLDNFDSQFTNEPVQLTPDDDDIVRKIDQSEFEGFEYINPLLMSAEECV
As to conditions: at 0.1 µM.

Assay [3] deals with T1, Protein kinase C iota type (Homo sapiens). As to conditions: at 1 µM.
The target of assay [4] is Protein kinase C theta type (Homo sapiens) (UniProt Q04759). As to conditions: at 0.1 µM.
Assay [5] shares this target. As to conditions: at 1 µM.
Assay [6] deals with Protein kinase C beta type (Homo sapiens) (UniProt P05771). As to conditions: at 0.1 µM.
The target is the same in assay [7]. As to conditions: at 1 µM.
The target in assay [8] is T2, Serine/threonine-protein kinase D1 (Homo sapiens) (UniProt Q15139).
T2 sequence (whole entry): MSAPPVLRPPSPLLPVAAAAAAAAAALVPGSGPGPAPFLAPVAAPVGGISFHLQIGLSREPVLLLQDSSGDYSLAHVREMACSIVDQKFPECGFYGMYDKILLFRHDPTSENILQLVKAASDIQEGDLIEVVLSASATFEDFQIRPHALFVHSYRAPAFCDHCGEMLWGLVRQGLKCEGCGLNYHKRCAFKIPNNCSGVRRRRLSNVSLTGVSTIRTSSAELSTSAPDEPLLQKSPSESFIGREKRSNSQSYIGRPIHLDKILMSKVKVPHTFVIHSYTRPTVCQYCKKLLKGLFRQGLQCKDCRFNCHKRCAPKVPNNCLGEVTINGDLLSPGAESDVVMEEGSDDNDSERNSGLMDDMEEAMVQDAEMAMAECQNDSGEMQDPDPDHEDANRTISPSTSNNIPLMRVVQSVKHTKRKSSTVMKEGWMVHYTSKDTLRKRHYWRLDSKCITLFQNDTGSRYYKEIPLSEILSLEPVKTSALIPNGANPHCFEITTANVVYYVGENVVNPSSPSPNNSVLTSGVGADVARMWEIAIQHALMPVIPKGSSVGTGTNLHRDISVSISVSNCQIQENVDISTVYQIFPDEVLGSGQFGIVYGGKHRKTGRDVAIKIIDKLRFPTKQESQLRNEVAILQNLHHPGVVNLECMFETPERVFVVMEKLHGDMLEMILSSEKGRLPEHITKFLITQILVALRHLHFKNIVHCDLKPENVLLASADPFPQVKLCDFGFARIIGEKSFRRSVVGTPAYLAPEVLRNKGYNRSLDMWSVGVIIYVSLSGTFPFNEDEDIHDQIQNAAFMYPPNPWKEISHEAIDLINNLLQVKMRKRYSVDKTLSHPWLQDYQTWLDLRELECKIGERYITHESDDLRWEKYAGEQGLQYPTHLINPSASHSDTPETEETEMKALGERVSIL
As to conditions: at 0.1 µM.

Assay [9] has as its target T2, Serine/threonine-protein kinase D1 (Homo sapiens). As to conditions: at 1 µM.
Assay [10] concerns the target T3, Serine/threonine-protein kinase D2 (Homo sapiens) (UniProt Q9BZL6).
T3 sequence (whole entry): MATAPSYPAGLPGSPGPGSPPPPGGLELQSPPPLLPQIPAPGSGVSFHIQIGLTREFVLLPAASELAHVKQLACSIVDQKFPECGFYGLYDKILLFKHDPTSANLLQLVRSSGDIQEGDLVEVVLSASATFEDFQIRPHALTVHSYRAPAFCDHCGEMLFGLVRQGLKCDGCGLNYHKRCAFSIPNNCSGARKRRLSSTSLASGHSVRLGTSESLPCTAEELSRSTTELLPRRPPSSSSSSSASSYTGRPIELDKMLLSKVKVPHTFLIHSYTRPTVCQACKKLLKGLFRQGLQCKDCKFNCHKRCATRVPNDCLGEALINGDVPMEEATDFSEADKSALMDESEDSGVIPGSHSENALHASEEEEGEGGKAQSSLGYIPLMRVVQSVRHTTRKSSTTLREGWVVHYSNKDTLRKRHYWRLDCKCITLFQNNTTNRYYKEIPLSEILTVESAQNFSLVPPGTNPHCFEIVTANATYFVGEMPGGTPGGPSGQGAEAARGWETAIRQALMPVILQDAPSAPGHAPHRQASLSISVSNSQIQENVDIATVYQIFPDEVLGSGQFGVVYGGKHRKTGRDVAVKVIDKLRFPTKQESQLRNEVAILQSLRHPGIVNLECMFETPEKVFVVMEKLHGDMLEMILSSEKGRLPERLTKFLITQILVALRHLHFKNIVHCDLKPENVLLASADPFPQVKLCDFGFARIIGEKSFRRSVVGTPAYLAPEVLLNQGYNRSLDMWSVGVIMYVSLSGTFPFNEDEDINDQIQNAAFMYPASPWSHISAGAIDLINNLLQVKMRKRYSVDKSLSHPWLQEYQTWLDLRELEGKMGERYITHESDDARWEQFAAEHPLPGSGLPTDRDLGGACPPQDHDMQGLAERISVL
As to conditions: at 0.1 µM.

Assay [11] deals with T3, Serine/threonine-protein kinase D2 (Homo sapiens). As to conditions: at 1 µM.
Assay [12] deals with T4, Serine/threonine-protein kinase D3 (Homo sapiens) (UniProt O94806).
T4 sequence (whole entry): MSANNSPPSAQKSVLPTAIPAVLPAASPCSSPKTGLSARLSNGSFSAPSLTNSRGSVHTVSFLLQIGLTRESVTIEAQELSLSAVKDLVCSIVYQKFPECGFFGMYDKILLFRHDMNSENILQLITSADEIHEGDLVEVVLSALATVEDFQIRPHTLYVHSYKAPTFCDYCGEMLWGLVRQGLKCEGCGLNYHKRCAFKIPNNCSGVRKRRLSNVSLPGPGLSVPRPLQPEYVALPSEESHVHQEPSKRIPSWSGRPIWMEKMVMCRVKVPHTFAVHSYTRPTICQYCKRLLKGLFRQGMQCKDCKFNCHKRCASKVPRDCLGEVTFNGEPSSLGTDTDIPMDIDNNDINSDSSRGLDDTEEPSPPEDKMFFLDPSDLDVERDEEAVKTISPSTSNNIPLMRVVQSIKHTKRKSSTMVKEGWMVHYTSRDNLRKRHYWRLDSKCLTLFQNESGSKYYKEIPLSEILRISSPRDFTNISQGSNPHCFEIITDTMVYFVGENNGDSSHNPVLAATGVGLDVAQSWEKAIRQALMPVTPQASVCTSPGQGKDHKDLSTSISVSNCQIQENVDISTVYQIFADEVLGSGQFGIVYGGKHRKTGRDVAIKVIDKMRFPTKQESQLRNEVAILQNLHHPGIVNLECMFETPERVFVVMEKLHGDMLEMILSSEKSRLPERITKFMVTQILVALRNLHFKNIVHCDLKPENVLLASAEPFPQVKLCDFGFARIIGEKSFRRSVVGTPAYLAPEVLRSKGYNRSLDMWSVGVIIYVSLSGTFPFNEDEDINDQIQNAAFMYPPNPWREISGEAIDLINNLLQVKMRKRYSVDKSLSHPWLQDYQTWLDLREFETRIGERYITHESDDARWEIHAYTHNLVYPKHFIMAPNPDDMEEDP
As to conditions: at 0.1 µM.

Assay [13] has as its target T4, Serine/threonine-protein kinase D3 (Homo sapiens). As to conditions: at 1 µM.
Assay [14] addresses T5, cGMP-dependent protein kinase 1 (Homo sapiens) (UniProt Q13976).
T5 sequence (whole entry): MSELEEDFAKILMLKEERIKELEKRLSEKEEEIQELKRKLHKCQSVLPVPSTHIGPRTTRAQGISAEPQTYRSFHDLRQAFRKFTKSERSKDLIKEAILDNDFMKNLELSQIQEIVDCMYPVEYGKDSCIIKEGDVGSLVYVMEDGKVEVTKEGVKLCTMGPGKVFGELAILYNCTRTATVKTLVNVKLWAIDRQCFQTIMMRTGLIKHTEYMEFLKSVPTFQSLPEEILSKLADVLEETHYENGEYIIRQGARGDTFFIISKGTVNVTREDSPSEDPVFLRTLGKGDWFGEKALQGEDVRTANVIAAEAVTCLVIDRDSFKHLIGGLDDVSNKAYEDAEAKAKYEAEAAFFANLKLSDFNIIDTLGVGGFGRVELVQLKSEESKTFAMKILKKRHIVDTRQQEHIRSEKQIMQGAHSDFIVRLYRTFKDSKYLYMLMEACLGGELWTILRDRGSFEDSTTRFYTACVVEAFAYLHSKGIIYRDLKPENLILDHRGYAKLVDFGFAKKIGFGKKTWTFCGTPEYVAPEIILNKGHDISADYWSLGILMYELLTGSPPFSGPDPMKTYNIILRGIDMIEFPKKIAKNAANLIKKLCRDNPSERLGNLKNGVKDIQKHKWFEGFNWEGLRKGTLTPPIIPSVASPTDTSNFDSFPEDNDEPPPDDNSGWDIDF
As to conditions: at 0.1 µM.

Assay [15] concerns the target T5, cGMP-dependent protein kinase 1 (Homo sapiens). As to conditions: at 1 µM.
Assay [16] addresses T6, cGMP-dependent protein kinase 2 (Homo sapiens) (UniProt Q13237).
T6 sequence (whole entry): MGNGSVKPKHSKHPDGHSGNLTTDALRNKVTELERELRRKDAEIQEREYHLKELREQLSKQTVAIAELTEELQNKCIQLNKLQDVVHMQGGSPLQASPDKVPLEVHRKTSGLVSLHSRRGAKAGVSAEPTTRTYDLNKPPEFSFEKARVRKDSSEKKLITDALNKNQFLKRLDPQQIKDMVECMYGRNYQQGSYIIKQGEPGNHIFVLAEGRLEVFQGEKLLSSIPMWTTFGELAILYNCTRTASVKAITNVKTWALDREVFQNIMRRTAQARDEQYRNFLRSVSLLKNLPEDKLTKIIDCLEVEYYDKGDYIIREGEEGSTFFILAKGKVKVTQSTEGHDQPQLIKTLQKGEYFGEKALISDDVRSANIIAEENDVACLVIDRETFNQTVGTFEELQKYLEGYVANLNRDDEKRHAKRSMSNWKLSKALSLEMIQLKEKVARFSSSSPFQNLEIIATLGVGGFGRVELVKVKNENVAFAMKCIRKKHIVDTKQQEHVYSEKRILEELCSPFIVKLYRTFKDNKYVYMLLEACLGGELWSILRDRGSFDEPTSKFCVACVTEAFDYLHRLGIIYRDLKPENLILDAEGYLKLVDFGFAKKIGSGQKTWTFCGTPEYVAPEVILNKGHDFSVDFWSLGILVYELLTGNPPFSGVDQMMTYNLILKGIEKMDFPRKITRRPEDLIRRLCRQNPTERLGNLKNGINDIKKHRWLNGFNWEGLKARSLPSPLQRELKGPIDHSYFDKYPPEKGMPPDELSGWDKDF
As to conditions: at 0.1 µM.

Assay [17] addresses T6, cGMP-dependent protein kinase 2 (Homo sapiens). As to conditions: at 1 µM.
Assay [18] has as its target T7, cAMP-dependent protein kinase catalytic subunit PRKX (Homo sapiens) (UniProt P51817).
T7 sequence (whole entry): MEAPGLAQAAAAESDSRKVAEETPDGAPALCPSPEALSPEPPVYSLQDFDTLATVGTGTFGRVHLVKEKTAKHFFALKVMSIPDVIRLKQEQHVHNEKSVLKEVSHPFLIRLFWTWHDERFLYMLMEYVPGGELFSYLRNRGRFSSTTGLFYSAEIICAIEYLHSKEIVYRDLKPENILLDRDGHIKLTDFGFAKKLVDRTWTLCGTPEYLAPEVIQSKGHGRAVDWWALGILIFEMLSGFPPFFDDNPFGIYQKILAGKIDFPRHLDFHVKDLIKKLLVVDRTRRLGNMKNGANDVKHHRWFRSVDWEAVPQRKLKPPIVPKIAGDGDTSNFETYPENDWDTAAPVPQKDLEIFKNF
As to conditions: at 0.1 µM.

In assay [19] the target is T7, cAMP-dependent protein kinase catalytic subunit PRKX (Homo sapiens). As to conditions: at 1 µM.
Assay [20] addresses Rho-associated protein kinase 1 (Homo sapiens) (UniProt Q13464). As to conditions: at 0.1 µM.

Chain of Protein kinase C theta type (Homo sapiens) (Q04759 whole entry, looked up): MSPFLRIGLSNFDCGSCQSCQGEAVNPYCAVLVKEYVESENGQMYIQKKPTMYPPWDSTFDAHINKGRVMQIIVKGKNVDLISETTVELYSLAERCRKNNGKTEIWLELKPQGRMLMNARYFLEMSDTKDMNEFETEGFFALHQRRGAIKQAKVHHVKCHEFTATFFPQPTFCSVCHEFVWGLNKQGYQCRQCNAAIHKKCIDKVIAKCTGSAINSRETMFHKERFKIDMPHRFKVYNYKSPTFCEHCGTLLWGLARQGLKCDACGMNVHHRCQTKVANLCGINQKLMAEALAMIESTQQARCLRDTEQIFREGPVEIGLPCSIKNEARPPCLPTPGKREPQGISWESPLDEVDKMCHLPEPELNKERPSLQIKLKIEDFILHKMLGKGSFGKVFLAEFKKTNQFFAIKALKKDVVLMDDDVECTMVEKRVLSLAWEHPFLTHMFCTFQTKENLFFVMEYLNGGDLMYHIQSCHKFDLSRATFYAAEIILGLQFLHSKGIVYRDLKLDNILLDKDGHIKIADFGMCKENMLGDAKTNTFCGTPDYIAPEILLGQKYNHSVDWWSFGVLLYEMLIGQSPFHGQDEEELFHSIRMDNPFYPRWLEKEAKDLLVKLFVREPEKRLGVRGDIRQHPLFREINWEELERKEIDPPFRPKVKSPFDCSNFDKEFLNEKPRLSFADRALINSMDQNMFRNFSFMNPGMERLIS
Chain of Protein kinase C beta type (Homo sapiens) (P05771 2-671 limits assumed): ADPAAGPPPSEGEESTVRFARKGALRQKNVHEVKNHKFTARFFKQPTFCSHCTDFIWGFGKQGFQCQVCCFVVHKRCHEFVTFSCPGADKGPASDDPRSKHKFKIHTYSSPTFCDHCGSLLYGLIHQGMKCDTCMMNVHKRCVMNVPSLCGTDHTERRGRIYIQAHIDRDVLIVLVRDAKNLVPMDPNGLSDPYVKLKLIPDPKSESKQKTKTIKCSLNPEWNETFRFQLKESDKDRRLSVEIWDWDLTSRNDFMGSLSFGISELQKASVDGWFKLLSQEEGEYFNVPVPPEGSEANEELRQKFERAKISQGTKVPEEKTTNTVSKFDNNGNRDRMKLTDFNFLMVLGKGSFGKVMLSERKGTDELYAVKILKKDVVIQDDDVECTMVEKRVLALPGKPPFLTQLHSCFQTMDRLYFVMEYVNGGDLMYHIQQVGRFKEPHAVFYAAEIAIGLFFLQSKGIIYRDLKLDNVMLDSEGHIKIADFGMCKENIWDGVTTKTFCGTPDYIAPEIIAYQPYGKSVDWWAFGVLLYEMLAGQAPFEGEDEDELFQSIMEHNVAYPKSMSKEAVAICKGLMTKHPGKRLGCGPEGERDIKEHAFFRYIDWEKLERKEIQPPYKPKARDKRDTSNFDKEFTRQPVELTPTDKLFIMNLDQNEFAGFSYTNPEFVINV
Chain of Rho-associated protein kinase 1 (Homo sapiens) (Q13464 2-1354 limits assumed): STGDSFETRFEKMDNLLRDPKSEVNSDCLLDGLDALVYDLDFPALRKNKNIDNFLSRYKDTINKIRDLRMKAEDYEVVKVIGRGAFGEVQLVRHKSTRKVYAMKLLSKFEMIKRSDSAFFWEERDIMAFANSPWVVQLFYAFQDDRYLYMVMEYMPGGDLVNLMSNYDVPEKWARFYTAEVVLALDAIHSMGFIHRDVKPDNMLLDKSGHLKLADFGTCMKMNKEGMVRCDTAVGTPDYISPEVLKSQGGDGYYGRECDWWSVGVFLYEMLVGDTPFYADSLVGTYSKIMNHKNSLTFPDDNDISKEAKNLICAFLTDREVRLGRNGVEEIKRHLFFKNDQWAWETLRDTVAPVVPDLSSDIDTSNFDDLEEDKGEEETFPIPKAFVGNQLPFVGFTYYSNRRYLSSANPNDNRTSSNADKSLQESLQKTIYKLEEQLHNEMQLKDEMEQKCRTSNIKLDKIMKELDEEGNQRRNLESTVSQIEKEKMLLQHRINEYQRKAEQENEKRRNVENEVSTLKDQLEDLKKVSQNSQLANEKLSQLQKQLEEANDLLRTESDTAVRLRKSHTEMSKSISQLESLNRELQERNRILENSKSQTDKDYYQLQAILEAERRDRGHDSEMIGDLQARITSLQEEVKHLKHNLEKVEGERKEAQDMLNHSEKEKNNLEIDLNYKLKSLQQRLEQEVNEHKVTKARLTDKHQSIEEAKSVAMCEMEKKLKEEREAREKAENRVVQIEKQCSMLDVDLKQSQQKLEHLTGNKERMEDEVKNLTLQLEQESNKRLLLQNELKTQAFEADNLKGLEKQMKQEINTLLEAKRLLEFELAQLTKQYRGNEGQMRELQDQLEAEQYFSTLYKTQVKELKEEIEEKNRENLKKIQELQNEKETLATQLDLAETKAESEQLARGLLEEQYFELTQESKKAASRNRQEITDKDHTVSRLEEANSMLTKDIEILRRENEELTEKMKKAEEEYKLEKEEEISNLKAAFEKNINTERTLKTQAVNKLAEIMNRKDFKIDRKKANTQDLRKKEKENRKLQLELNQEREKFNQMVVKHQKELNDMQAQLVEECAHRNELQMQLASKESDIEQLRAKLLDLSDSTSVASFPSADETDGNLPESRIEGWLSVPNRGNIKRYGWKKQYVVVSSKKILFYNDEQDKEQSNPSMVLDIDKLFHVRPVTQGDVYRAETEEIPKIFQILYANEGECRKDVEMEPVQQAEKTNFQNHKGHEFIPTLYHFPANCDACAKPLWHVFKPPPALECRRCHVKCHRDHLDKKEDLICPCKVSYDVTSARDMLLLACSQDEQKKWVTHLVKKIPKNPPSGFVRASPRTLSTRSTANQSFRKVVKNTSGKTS

`CNC(=O)c1ncccc1Nc1nc(Nc2cc3c(cc2OC)CCCN3C(=O)CN(C)C)nc2[nH]ccc12`: the inhibition turned out to be 20.5% in assay [1]; 1.89% in assay [2]; 2.01% in [3]; 1.94% in assay [4]; 5.49% in assay [5]; 1.44% in [6]. Also, the inhibition in [7] stood at 7.12%; in assay [8], 5.48%; in assay [9] it was 24.5%; in [10], 7.16%; in assay [11] it was 41.6%; in [12], 9.65%. Besides, the inhibition is 55.3% in assay [13]; 1.9% in assay [14]; 7.42% in [15]; 3.34% in assay [16]; 5.86% in assay [17]; 1.64% in assay [18]. Further, the inhibition in assay [19] came out at 1.14%; in [20], 1.58%.
